Compound activity (PubChem BioAssay)
Hits are enriched below; roughly 5.8% of the tested compounds scored in any of these assays.
KB-3-1 tox: kills parental KB-3-1 adenocarcinoma cells | actives 1.4% (n = 400,000) | KB-3-1 viability, CellTiter-Glo ATP luminescence, 72 h | Potency, µM (doses to about 46.1 µM), hits mostly cytotoxic | AID 1347075; also: % is scaled to controls: 0 for no effect and ±100 for the full control effect; nearly all actives have a fitted effect of over 60% in size
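Viability of parental KB-3-1 cells, measured by CellTiter-Glo luminescence, followed a 72 h incubation at 37 °C with pinned compounds in phenol-red-free DMEM containing 10% FBS.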
ALOX12 inh: ALOX12 (human) lipoxygenase inhibition; P18054; purified 12hLO, xylenol orange hydroperoxide absorbance; actives 1.1% (n = 580,000); Potency, µM (doses to about 108 µM), inactives show at the highest dose activity change, negative = inhibition, most hits filed as inhibitors; also: % is scaled to controls: 0 for no effect and ±100 for the full control effect
Target sequence (P18054 whole entry, looked up): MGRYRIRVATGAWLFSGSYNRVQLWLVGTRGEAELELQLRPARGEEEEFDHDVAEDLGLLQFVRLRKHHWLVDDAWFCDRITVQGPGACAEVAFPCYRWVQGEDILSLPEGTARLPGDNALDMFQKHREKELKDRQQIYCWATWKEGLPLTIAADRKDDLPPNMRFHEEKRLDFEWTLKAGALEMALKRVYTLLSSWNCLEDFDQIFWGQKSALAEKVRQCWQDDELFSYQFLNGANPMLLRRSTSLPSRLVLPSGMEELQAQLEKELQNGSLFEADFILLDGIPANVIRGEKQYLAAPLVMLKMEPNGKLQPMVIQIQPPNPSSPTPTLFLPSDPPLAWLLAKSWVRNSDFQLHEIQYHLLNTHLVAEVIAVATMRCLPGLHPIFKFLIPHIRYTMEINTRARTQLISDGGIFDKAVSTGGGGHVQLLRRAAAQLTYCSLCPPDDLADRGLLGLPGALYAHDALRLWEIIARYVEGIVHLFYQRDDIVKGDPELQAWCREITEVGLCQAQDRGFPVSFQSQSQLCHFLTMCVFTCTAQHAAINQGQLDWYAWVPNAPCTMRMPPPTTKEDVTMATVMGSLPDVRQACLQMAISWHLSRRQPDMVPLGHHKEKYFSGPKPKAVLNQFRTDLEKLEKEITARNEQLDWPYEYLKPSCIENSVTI
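Purified human 12hLO at 150 nM in 25 mM Hepes, 0.01% Triton X-100, pH 7.0, preincubated 15 min at room temperature with compound. Reaction started with 40 uM arachidonic acid, 30 min at room temperature. Hydroperoxide measured by Fe-xylenol orange, 573/405 nm absorbance ratio.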
PINK1 modulator: modulators of PINK1 expression; actives 0.2% (n = 410,000); Potency, µM (highest dose often 76.6 µM), inactives show top-dose activation (PINK1 increase), usual class: activators; PINK1 immunofluorescence, high-content cytometry, 24 h; AID 624263; active = well fitted activation curve with a large enough effect; inconclusive = small, poorly fitted or top-dose-only effect; cell line not stated here; also: % of control where 0% means no effect; nearly all actives have a fitted effect of over 65% in size
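Stable cell line, 250 cells/well, 12 h attachment; compounds pinned at 5 concentrations, 24 h; CCCP control. Fixed with nuclear dye, primary antibodies 12 h at 10 degrees C, secondary plus cell stain; laser-scanning cytometer read.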
SW480 rerep: induces DNA re-replication in SW480 colon adenocarcinoma cells | Potency, µM (titrated, usually from 46.1 µM), for the others: top-dose re-replication activation, usual class: activators | SW480 DNA re-replication, Hoechst DNA content imaging, 48 h | AID 624297 | actives 1.8% (n = 340,000); also: % of control where 0% means no effect; nearly all actives have a fitted effect of over 55% in size
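Compounds, transferred as 23 nL by pin tool, were incubated with cells for 48 hr; DNA content per nucleus was then quantified by Hoechst staining and fluorescence plate imaging.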
KB-V1 MDR tox: kills drug-selected multidrug resistant KB-V1 cells; KB-V1 MDR cells viability, CellTiter-Glo, 72 h; Potency, µM (top dose mostly 46.1 µM), usual class: cytotoxic; actives 3.4% (n = 400,000); also: % is scaled to controls: 0 for no effect and ±100 for the full control effect; nearly all actives have a fitted effect of over 60% in size
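KB-V1 MDR subline cells in DMEM (phenol-red free, 10% FBS) exposed to compounds in qHTS concentration series for 72 h at 37 degrees C. Viability read by CellTiter-Glo luminescence; concentration-effect curves fitted after normalization and correction.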
MCF10A rereplic: DNA re-replication induction in MCF 10a cells | actives 2.9% (n = 350,000) | Potency, µM (doses to about 46.1 µM), inactives show at the highest dose activity, positive = re-replication, actives largely listed as activators | AID 624296 | MCF 10A DNA re-replication, Hoechst nuclear intensity, 48 h; also: % of control where 0% means no effect; nearly all actives have a fitted effect of over 50% in size
Numbers without * were called inactive; i = inactive; ? = inconclusive; . = not tested or not shown; [ ] = another dose, or the depositor's remark. Unless noted, calls follow the shape of the dose curve; as a rule, active = well fitted curve in the direction sought with a large enough effect; inconclusive = small, poorly fitted or top-dose-only effect, or another doubt; inactive = no such curve, though single readings can be large; an effect the other way counts as inactive or inconclusive. Potency is read from the fitted curve at half-maximal effect.

SMILES	KB-3-1 tox	ALOX12 inh	PINK1 modulator	SW480 rerep	KB-V1 MDR tox	MCF10A rereplic
CCOC(=O)C(C)Oc1ccc2c(=O)c(Oc3cc(C)ccc3C)coc2c1 (stereo unspecified)	.	0.6%	.	.	.	.
CC1(Cc2ccc(Cl)c(Cl)c2)C(=O)Nc2ccc(S(=O)(=O)NC3CCCCC3)cc21 (stereo unspecified)	?	?	3.8%	.	18.4µM*	.
COc1ccc(OC)c(NC(=O)CSC2=C(C#N)C(c3ccco3)C3=C(CCCC3=O)N2)c1 (stereo unspecified)	i	27.7%	-0.4%	16.4µM*	i	?
CCOC(=O)Nc1sc2nc(C)cc(C)c2c1-n1cccc1	?	-17.9%	5.9%	-0.6%	18.4µM*	26.6%
C/C(=N\Nc1ccc(C(=O)O)cc1)c1ccc2c(c1)Nc1ccccc1S2	i	?	3.0%	8.2µM*	i	16.4µM*
COc1ccc2c(c1OC)C(=O)OC2CC(=O)c1ccccc1 (stereo unspecified)	.	5.3%	.	.	.	.
CCOCCCNC(=O)c1c(C)c(C(=O)OCC)n(C)c1C	i	0.0%	4.5%[38.3 µM]	-19.0%	i	4.2%
COc1ccccc1C1=NS(=O)(=O)N(C)C(C(=O)Nc2cccc(O)c2)=C1	.	-41.2%	.	.	.	.
CCC(C(=O)N1CCN(c2ccc(OC)cc2)CC1)n1nc(C)n2c(cc3occc32)c1=O (stereo unspecified)	?	?	8.6%	.	?	.
O=C(CCc1ccccc1)N1C[C@@H](CO)[C@H](c2nc(C3CC3)no2)C1	.	6.4%	.	.	.	.
COc1cccc(-c2c(-c3cc(OC)cc(OC)c3)n(C)c3ccc(-c4cnc(OC)nc4)cc23)c1	13µM*	-1.2%	5.9%	2.2%	?	?
CCc1cccc(NC(=O)c2n[nH]c(=O)c3ccccc23)c1	.	4.3%	.	.	.	.
C=CCSc1nnc(C)c(/C=C/Nc2ccc(Cl)cc2)n1	i	?	2.5%	?	i	20.6µM*
COCCNC(=O)C[C@@H]1C[C@@H](C(C)C)[C@H](CNC(=O)C2CC2)C=C1C	.	37.7%[176 µM]	.	.	.	.
CCN(C(=O)Cc1noc2ccccc12)c1cc(Cl)ccc1OC	.	-1.1%	.	.	.	.
CC(Nc1nc(-c2ccccc2)nc2ccccc12)c1ccccc1 (stereo unspecified)	?	-10.3%	25.5%	-0.5%	i	?
N#Cc1ccccc1OCC(=O)c1ccc(NC(=O)c2ccccc2)cc1	.	6.2%	.	.	.	.
Cc1ccc(/C=N/Nc2nc(C(C)(C)C)cs2)o1	i	-22.8%	?	-56.3%	i	9.2µM*
Cn1c(=O)c2c(nc(NCc3ccco3)n2C)n(C)c1=O	i	-12.7%	-5.5%[38.3 µM]	-1.4%	i	-4.9%
CCCCCCCCCCOC(=O)C[N+](C)(C)C/C=C(/C)Cl	i	-13.5%	3.4%	5.3%	i	23.1µM*
O=C(COC(=O)C1(c2ccc(Cl)cc2)CCCC1)Nc1cc([N+](=O)[O-])ccc1Cl	.	-25.0%	.	.	.	.
O=C(N/N=C/c1cn(-c2ccccc2)nc1-c1cccs1)c1ccc(Cl)cc1	?	-6.9%	-1.2%	0.9%	14.6µM*	?
O=C(O)c1ccc(N/N=C/c2cc3cc4c(cc3nc2Cl)OCCO4)cc1	i	-14.5%	1.0%	?	i	13µM*
COc1cccc(C(=O)/C=C2\Sc3ccccc3N2C)c1	?	?	0.0%	?	i	18.4µM*
Cc1ccc(OCC(O)CN2CCN(c3ccc(C(F)(F)F)cn3)CC2)cc1 (stereo unspecified)	.	-1.5%	.	.	.	.
SMILES	KB-3-1 tox	ALOX12 inh	PINK1 modulator	SW480 rerep	KB-V1 MDR tox	MCF10A rereplic
Cc1ccc(C(=O)Nc2nc(-c3ccccn3)cs2)cc1S(=O)(=O)N1CCOCC1	i	9.4%	3.0%	?	?	20.6µM*
CCc1nc2c(c(-c3ccc(Cl)cc3)n1)CN([S+](=O)([O-])c1cccs1)CC2	.	-6.8%	.	.	.	.
Cc1cc(OCCCN2CCC(C(O)(c3ccccc3)c3ccccc3)CC2)ccc1Br	?	?	-0.9%	.	20.6µM*	.
O=C(NCCN1CCOCC1)c1ccc2c(c1)N(Cc1c(F)cccc1Cl)C(=O)c1ccccc1S2	i	-17.4%	-1.3%	5.8µM*	i	?
C(=N\NC1=Nc2cccc3cccc1c23)/c1cccnc1	i	-15.2%	-0.4%	0.4%	16.4µM*	?
Cc1ccccc1NC(=O)Cn1cnc2c(oc3ccccc32)c1=O	i	-2.3%	1.4%	1.7%	18.4µM*	3.0%
CC(=O)C(N=Nc1ccccc1)(Sc1nnc(-c2ccccc2)n1-c1ccccc1)C(C)=O	?	0.0%	-8.4%[38.3 µM]	?	11.6µM*	8.4%
Cc1ccc(S(=O)(=O)CC(=O)Nc2ccccn2)cc1	i	-0.7%	-1.5%	-7.8%	i	5.2%
FC(F)(F)c1cccc(N2CCN(c3ccc4nnc(-c5ccccc5)n4n3)CC2)c1	i	?	7.2%[38.3 µM]	6.1%	16.4µM*	?
CCOC(=O)Cc1csc(NC(=O)c2ccc(S(=O)(=O)N3CCCCC3)cc2)n1	i	0.0%	-6.0%[38.3 µM]	-4.7%	14.6µM*	4.9%
O=C(O)COc1ccc2oc3c(c2c1)CCCC3	i	2.2%	1.1%	-24.8%	i	2.06µM*
CCCCC[C@H](O)/C=C/[C@H]1C(=O)C=C[C@@H]1C/C=C\CCCC(=O)O	.	-8.0%[12.5 µM]	.	.	.	.
CCOc1ccc(C(=O)Nc2cc(S(=O)(=O)Nc3ccccc3Cl)ccc2N2CCOCC2)cc1	i	-13.8%	-0.9%	13.2%	6.51µM*	3.8%
Cc1ccnc(NCc2cc(Cl)cc(Cl)c2O)c1	i	-23.1%	3.4%	.	i	.
C=CCn1c(SCC(=O)NC)nc2sc3c(c2c1=O)CCC3	i	6.5%	0.9%	-3.1%	2.06µM*	23.2%
COc1cc(NC(=O)c2ccc3c(c2)N(C)C2CCCCN2C3=O)cc(OC)c1OC (stereo unspecified)	.	29.1%	.	.	.	.
O=C(CSC1=NCCS1)Nc1ccnc2ccccc12	?	15.3%	?	6.5%	?	-5.3%
